# Assay results as given in article PMC11995724, “Antibiotic target discovery by integrated phenotypic and activity-based profiling of electrophilic fragments” (Cell chemical biology, 2025).
# Screen size: about 3,200 compounds; about 110 (3.4%) showed an effect of 50% or more. Shown is part of a subset that was picked to be rich in strong results.
# Test system: T1, V. cholerae SAD30
# T1 construct: SAD30
# Parameters: species or system S. aureus MSSA476 (TSB) or V. cholerae SAD30 (LB); 384-well bacterial growth screen at 25 uM, OD600 relative to DMSO control
# Conditions: relative growth, OD600, LB; 25 µM; inhibitor
row,Compound,% of control remaining [%]
1,"COc1ccc(C=C(C#N)C(=O)Nc2ccccc2)cc1 [8-A05, 2-cyano-3-(4-methoxyphenyl)-N-phenylprop-2-enamide]",91.9782
2,"C=CC(=O)NCc1csc(C(C)(C)C)n1 [2-C09, N-[(2-tert-butyl-1,3-thiazol-4-yl)methyl]prop-2-enamide]",91.5854
3,"Cc1cc(F)c(C(=O)CCl)cc1F [10-L19, 2-chloro-1-(2,5-difluoro-4-methylphenyl)ethan-1-one]",32.7294
4,"C=CC(=O)Nc1ccc(C)cc1S(=O)(=O)N1CCOCC1 [1-O13, N-[4-methyl-2-(morpholine-4-sulfonyl)phenyl]prop-2-enamide]",87.2945
5,"C=CC(=O)N(Cc1cn2ccccc2n1)C1CC1 [3-J21, N-cyclopropyl-N-({imidazo[1,2-a]pyridin-2-yl}methyl)prop-2-enamide]",90.3253
6,"C=CC(=O)NC(c1nc(C)cs1)C1CC1 (stereo not shown) [3-D21, N-[cyclopropyl(4-methyl-1,3-thiazol-2-yl)methyl]prop-2-enamide]",100.912
7,"C=CC(=O)NCc1nc2ccccc2n1C1CC1 [2-N03, N-[(1-cyclopropyl-1H-1,3-benzodiazol-2-yl)methyl]prop-2-enamide]",105.172
8,"COc1cc(Cl)c(C)cc1NC(=O)C(C#N)=CC=Cc1ccccc1 [8-A21, N-(4-chloro-2-methoxy-5-methylphenyl)-2-cyano-5-phenylpenta-2,4-dienamide]",93.0659
9,"N#CC(=Cc1ccc(-c2ccccc2Cl)o1)C(=O)N1CCCCC1 [8-F20, 3-[5-(2-chlorophenyl)furan-2-yl]-2-(piperidine-1-carbonyl)prop-2-enenitrile]",64.378
10,"O=C(CCl)c1c[nH]c2ccc(F)cc12 [10-O11, 2-chloro-1-(5-fluoro-1H-indol-3-yl)ethan-1-one]",23.3781
11,"COc1ccc(C2CCCN2C(=O)CCl)c(OC)c1 (stereo not shown) [4-P22, 2-chloro-1-[2-(2,4-dimethoxyphenyl)pyrrolidin-1-yl]ethan-1-one]",115.247
12,"COC(=O)c1sccc1N1C(=O)C=CC1=O [10-A07, methyl 3-(2,5-dioxo-2,5-dihydro-1H-pyrrol-1-yl)thiophene-2-carboxylate]",26.4952
13,"COc1ccc2c(c1)OCCN(C(=O)C(C)Cl)C2 (stereo not shown) [7-E04, 2-chloro-1-(8-methoxy-2,3,4,5-tetrahydro-1,4-benzoxazepin-4-yl)propan-1-one]",86.04
14,"C=CC(=O)NCc1cscn1 [1-I07, N-[(1,3-thiazol-4-yl)methyl]prop-2-enamide]",90.1345
15,"O=C1C=CC(=O)N1c1ccccc1Sc1ccc(Cl)cc1 [10-A03, 1-{2-[(4-chlorophenyl)sulfanyl]phenyl}-2,5-dihydro-1H-pyrrole-2,5-dione]",28.6772
16,"C=CC(=O)NC(c1ccc(C)cc1)C(C)S(C)(=O)=O (stereo not shown) [2-A10, N-[2-methanesulfonyl-1-(4-methylphenyl)propyl]prop-2-enamide]",94.3646
17,"Cc1oc(C(=O)O)cc1C(=O)CCl [10-M21, 4-(2-chloroacetyl)-5-methylfuran-2-carboxylic acid]",100.37
18,"CC(Cl)C(=O)Nc1ccc(F)c(F)c1F (stereo not shown) [4-O08, 2-chloro-N-(2,3,4-trifluorophenyl)propanamide]",95.579
19,"CC(C)c1ccc(CCNC(=O)CCl)cc1 [6-I16, 2-chloro-N-{2-[4-(propan-2-yl)phenyl]ethyl}acetamide]",91.9139
